Measurements as given in PubChem BioAssay (Tox21).
Records with an inconclusive call do not appear. Some structures have more than one record in an assay (separate samples or runs), and their calls can disagree. Activity calls are given as the source filed them. Calls come from the whole dose curve.
Potency is the fitted concentration of half-maximal effect.

Assay: qHTS assay to identify small molecule agonists of the AP-1 signaling pathway - cell viability counter screen (AID 1159525); note: nearly all actives have a fitted effect of over 55% in size
Details: ME-180 (cervical carcinoma) AP-1-bla cells viability, ATP luminescence, 5 h; series mostly up to 76.8 µM; viability change, negative = cytotoxic: at the top concentration
Source text: National Center for Advancing Translational Sciences [NCATS]
NIH Chemical Genomics Center [NCGC]
U.S. Environmental Protection Agency [EPA]
National Institutes of Environmental Health Sciences [NIEHS]
National Toxicology Program [NTP]
U.S. Food and Drug Administration [FDA]
Activator protein-1 (AP-1), a transcription factor, plays an important role in tumor genesis by regulating genes involved in cell proliferation, differentiation, apoptosis, and angiogenesis. AP-1 activity is induced by a complex network of signaling pathways that involves extracellular signals, such as growth factors. The AP-1 protein complex formed from c-Fos and c-Jun binding to the AP-1 response element results in transcriptional activation of genes containing such elements within their promoter.
Low molecular weight molecules have been discovered and developed to modulate various components of these signaling pathways, for example, MAP kinase inhibitors. However, many points of pathway modulation remain untested due to the lack of chemical probes making this signaling locus of general interest.
Using a beta-lactamase reporter-gene under control of the AP-1 response element, a cell-based assay [CellSensor(TM) AP-1-bla ME-180 developed by Invitrogen Corp.] was used to measure EGF-induced signaling. The Tox21 10K library compounds were measured for their ability to positively modulate the action of EC50 EGF on reporter gene activity. Compounds were screened in a 15-pt titration series in 1536-well format. The cytotoxicity of the Tox21 compound library against this cell line was tested in parallel by measuring the intra cellular ATP content in the same wells.
Tox21 Assay Protocol Summary:
2500 cells/5uL in Opti-MEM medium containing 0.5% dialyzed FBS, 0.1 mM NEAA, 1 mM sodium pyruvate and 10 mM HEPES was dispensed into 1536-well black wall/clear bottom plates using a Multidrop dispenser and cells were cultured at 37 degrees Celsius overnight. Next day 23 nL of compounds dissolved in DMSO, positive controls or DMSO were delivered to each well using a pin tool. The plates were incubated at 37 degrees Celsius for 5 hours. 1 uL of LiveBLAzerTM B/G FRET substrate (Solution A+B+C+D) was added to each well using a Flying Reagent Dispenser. After incubated at room temperature for 2.5 hours the plates were measured on an EnVision plate reader at Excitation 405nm, Emission1=460nm and Emission 2=530nm. The %Activity was determined from the ratio of 460nm/530nm.
After the plates were read for Beta-Lactamase assay on Envision; 3 ul Cell Titer Glo (Promega) was added to measure the cytotoxicity and the plates were then incubated at RT in dark for 30 min. The luminescence was read on ViewLux (Perkin Elmer, Shelton, CT) using 6 sec exposure. ViewLux data was expressed as relative luminescence units.
For primary data analysis, raw plate reads for each titration point were first normalized relative to […] EGF control (100%) and DMSO only wells (basal, 0%).
For primary data analysis for viability assay, raw plate reads for each titration point were first normalized Tetra n-octyl ammonium bromide control (-100%) and DMSO (control, 100%).
In the case of `OC[C@]1(O)OC[C@@H](O)[C@H](O)[C@@H]1O`, the Potency is reported as “inactive”. For `COC(=O)c1ccc(C)cc1C1=NC(C)(C(C)C)C(=O)N1` (stereo not given), the “viability change, negative = cytotoxic” value was -11.4% (inactive). For `C=C[Si](OC(=C)C)(OC(=C)C)OC(=C)C`, the “viability change, negative = cytotoxic” value was 3.48% (inactive). For `Nc1c[n+](N2CCOCC2)no1`, the “viability change, negative = cytotoxic” value was 4.93% [at 35.3 µM] (inactive). In the case of `CCCCOCCOCCOCc1cc2c(cc1CCC)OCO2`, the Potency is reported as “inactive”. For `NCCCNCCSP(=O)(O)O`, the viability change, negative = cytotoxic was -1.42% [at 6.97 µM] (inactive). With `Cn1c(N)c(N=O)c(=O)n(C)c1=O` the “viability change, negative = cytotoxic” value was -13.9% (inactive). For `Cc1c(NC(C)C)c(=O)n(-c2ccccc2)n1C`, the “viability change, negative = cytotoxic” value was -6.34% [at 35.3 µM] (inactive). With `CCN1CCC[C@H]1CNC(=O)c1c(O)c(Cl)cc(Cl)c1OC` the “viability change, negative = cytotoxic” value was -0.922% [at 35.3 µM] (inactive). For `CC1(C)C(O)C(C)(C)C1O` (stereo not given), the “viability change, negative = cytotoxic” value was 0.159% (inactive). With `CC(=O)OCC(=O)[C@@]1(O)CC[C@H]2[C@@H]3CCC4=CC(=O)CC[C@]4(C)[C@H]3C(=O)C[C@@]21C` the “viability change, negative = cytotoxic” value was -1.01% [at 35.3 µM] (inactive). In the case of `N=c1nc(N2CCCCC2)cc(N)n1O`, the “viability change, negative = cytotoxic” value is reported as 6.28% [at 35.3 µM] (inactive). With `CC(C)(c1ccc(O)cc1)c1ccc(O)cc1` the “viability change, negative = cytotoxic” value was -0.0138% (inactive). For `Oc1ccc(C2CNCCc3c2cc(O)c(O)c3Cl)cc1` (stereo not given), the “viability change, negative = cytotoxic” value was 0.75% [at 35.3 µM] (inactive). With `CCC(=O)OC(C)c1ccccc1` (stereo not given) the “viability change, negative = cytotoxic” value was -3.41% (inactive). For `OCCOc1ccc(OCCO)cc1`, the “viability change, negative = cytotoxic” value was -8.58% (inactive). With `O=C(O)c1ccccc1OP(=O)(O)O` the “viability change, negative = cytotoxic” value was 2.19% [at 35.3 µM] (inactive). In the case of `COC(=O)CC(C)=O`, the “viability change, negative = cytotoxic” value is reported as 1.38% (inactive). In the case of `CN1CCN(c2cc3c(cc2F)c(=O)c(C(=O)O)cn3-c2ccc(F)cc2)CC1`, the “viability change, negative = cytotoxic” value is reported as 3.19% [at 35.3 µM] (inactive). With `CC(C)(C)c1ccc(O)c(O)c1` the “viability change, negative = cytotoxic” value was 3.8% (inactive). In the case of `O=c1cc(-c2ccccc2)oc2ccccc12`, the Potency is reported as “inactive”. With `CCCN1CCCC[C@H]1C(=O)Nc1c(C)cccc1C` the “viability change, negative = cytotoxic” value was -5.59% [at 35.3 µM] (inactive). For `CN(C)CCCSc1ccccc1NC(=O)/C=C/c1ccccc1`, the “viability change, negative = cytotoxic” value was -12.3% [at 35.3 µM] (inactive). For `CCCCCCCCCCCC`, the “viability change, negative = cytotoxic” value was 22.6% (inactive). For `CC[N+](C)(C)c1cccc(O)c1`, the “viability change, negative = cytotoxic” value was -3.86% [at 35.3 µM] (inactive). For `CC(C(=O)O)c1ccc(CC2CCCC2=O)cc1` (stereo not given), the “viability change, negative = cytotoxic” value was 1.05% [at 35.3 µM] (inactive). In the case of `COC(=O)C1=C(C)NC(C)=C(C(=O)OC)C1c1ccccc1[N+](=O)[O-]`, the Potency is reported as 49 µM (active) and inactive. In the case of `c1ccc(CC2=NCCN2)cc1`, the “viability change, negative = cytotoxic” value is reported as 1.05% [at 35.3 µM] (inactive). For `CC(C[N+](C)(C)C)OC(N)=O` (stereo not given), the “viability change, negative = cytotoxic” value was 5.37% [at 35.3 µM] (inactive). With `CN1C(=O)N(C)C(O)C1O` (stereo not given) the “viability change, negative = cytotoxic” value was 10.5% (inactive). With `CCc1nccnc1CC` the viability change, negative = cytotoxic was -1.96% [at 15.8 µM] (inactive). In the case of `CC(C)CNCC(C)C`, the “viability change, negative = cytotoxic” value is reported as -3.05% (inactive). In the case of `COc1ccc2c(c1)CCCC2=O`, the “viability change, negative = cytotoxic” value is reported as -0.467% [at 35.3 µM] (inactive). For `CC(C)NCCCC1(C(N)=O)c2ccccc2-c2ccccc21`, the “viability change, negative = cytotoxic” value was -5.93% [at 35.3 µM] (inactive). For `CCOC(=O)C(=O)OCC`, the “viability change, negative = cytotoxic” value was 6.9% (inactive). In the case of `NC(=O)c1ccc(N)cc1`, the “viability change, negative = cytotoxic” value is reported as 0.293% (inactive). With `N[C@H](C(=O)O)c1ccc(O)cc1` the viability change, negative = cytotoxic was 10.2% [at 15.8 µM] (inactive). For `CCCCC(CC)COC(=O)c1ccccc1O` (stereo not given), the “viability change, negative = cytotoxic” value was -2.02% [at 35.3 µM] (inactive). With `CCOC(=O)c1cccc(N)c1` the “viability change, negative = cytotoxic” value was 6.66% [at 35.3 µM] (inactive). In the case of `CCCCCOC(=O)CCCCC`, the “viability change, negative = cytotoxic” value is reported as 1.83% (inactive).
